Measurements reported in PubChem BioAssay (EPA / NIEHS).
Values joined by “and” are separate entries in the source; they are usually repeats but may differ in a detail not shown here. Equal entries are not always repeated. Active and inactive are the calls of the source. How the source made its calls: active means hit-call score of the fitted dose curve at least 0.9, where 1 is the maximum; inactive means score below 0.9.

Legend:
[1] = target: Hypoxia-inducible factor 1-alpha (Homo sapiens) (UniProt Q16665); test: ATG_HIF1a_CIS: Attagene CIS-FACTORIAL HepG2 Assay for human Hypoxia Inducible Factor 1 (HIF1A) (AID 2282951); settings: HepG2 Attagene cis-factorial HIF1a reporter transcription; actives raise or lower the signal
Summary of the method: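 HepG2 cells transiently transfected with multiple cis-regulated reporter transcription units measure endogenous transcription factor activity. After 24 h exposure, reporter mRNA is quantified by RT-PCR with 6-FAM labelling, HpaI digestion and capillary electrophoresis. Bidirectional fitting against DMSO.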

[2] = target: Hepatocyte nuclear factor 6 (Homo sapiens) (UniProt Q9UBC0); test: ATG_HNF6_CIS: Attagene CIS-FACTORIAL HepG2 Assay for human Hepatocyte Nuclear Factor 6 (HNF6) (AID 2282952); settings: HepG2 Attagene cis-factorial HNF6 reporter transcription; actives raise or lower the signal
Summary of the method: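 Reporter mRNA induction or loss in HepG2 after 24 h exposure; transient cis-MRTU transfection; fragments quantified by capillary electrophoresis; bidirectional analysis, DMSO as negative control.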

[3] = ATG_MRE_CIS: Attagene CIS-FACTORIAL HepG2 Assay for human Metal Responsive Element (MRE) (AID 2282954); settings: HepG2 MRE cis-reporter transcription, Attagene multiplex; actives raise or lower the signal
Summary of the method: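 After a 24 h chemical exposure, transiently transfected HepG2 cells yield RNA whose reporter sequences are amplified, FAM-labelled and sized by capillary electrophoresis. Curves are fitted bidirectionally relative to DMSO.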

[4] = ATG_PBREM_CIS: Attagene CIS-FACTORIAL HepG2 Assay for human Phenobarbital-responsive Enhancer Module (PBREM) (AID 2282955); settings: HepG2 PBREM cis-reporter, Attagene multiplexed transcription; actives raise or lower the signal
Summary of the method: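 HepG2 cells transiently transfected with multiple cis-regulated reporter units measure endogenous transcription factor activity; 24 h compound exposure. Reporter mRNA quantified by RT-PCR, fluorescent labelling, HpaI digestion and capillary electrophoresis; bidirectional fit versus DMSO.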

[5] = target: Paired box protein Pax-6 (Homo sapiens) (UniProt P26367); test: ATG_Pax6_CIS: Attagene CIS-FACTORIAL HepG2 Assay for human Paired Box 6 (PAX6) (AID 2282956); settings: HepG2 CIS-FACTORIAL PAX6 reporter transcription, RNA readout; actives raise or lower the signal
Summary of the method: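 Transient MRTU transfection of HepG2 → compound exposure 24 h → TriZol RNA, oligo(dT) RT → PCR, 6-FAM primer extension, HpaI cut → capillary electrophoresis; activity fitted both directions against DMSO.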

[6] = ATG_PXRE_CIS: Attagene CIS-FACTORIAL HepG2 Assay for human Pregnane X Receptor Element (PXRE) (AID 2282957); settings: HepG2 Attagene CIS-FACTORIAL PXRE reporter, mRNA; actives raise or lower the signal
Summary of the method: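 Transiently transfected HepG2 cells were dosed and incubated for 24 h. RNA was then isolated, DNase-treated, reverse-transcribed and reporter sequences amplified. Labeled, HpaI-digested fragments were quantified by capillary electrophoresis against DMSO.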

[7] = ATG_PPRE_CIS: Attagene CIS-FACTORIAL HepG2 Assay for human Peroxisome Proliferator-activated Response Element (PPRE) (AID 2282958); settings: HepG2 PPRE cis-element reporter, Attagene transcription factor profiling; actives raise or lower the signal
Summary of the method: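 HepG2 cells are transiently transfected with multiplexed cis-promoter reporter units to report endogenous PPAR activity. After 24 h dosing, reporter mRNA is read by RT-PCR and capillary electrophoresis. Fitting is bidirectional against DMSO.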

[8] = ATG_Sox_CIS: Attagene CIS-FACTORIAL HepG2 Assay for human SRY-box transcription factor (SOX) (AID 2282960); settings: HepG2 Attagene cis-factorial SOX reporter, mRNA; actives raise or lower the signal
Summary of the method: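 HepG2 cells transiently transfected with multiple cis-regulated reporter units, then dosed for 24 h. Reporter mRNA quantified by RT-PCR, fluorescent labelling, HpaI digestion and capillary electrophoresis; bidirectional fit versus DMSO.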

[9] = target: Heat shock factor protein 1 (Homo sapiens) (UniProt Q00613); test: ATG_HSE_CIS: Attagene CIS-FACTORIAL HepG2 Assay for human Heat Shock Transcription Factor 1 (HSE) (AID 2282953); settings: HepG2 HSE cis-reporter, Attagene RNA transcription; actives raise or lower the signal
Summary of the method: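 Endogenous transcription factor activity in transiently transfected HepG2, read as reporter mRNA by RT-PCR with fluorescent capillary electrophoresis after 24 h. Gain or loss of signal fitted versus DMSO baseline.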

[10] = ATG_RORE_CIS: Attagene CIS-FACTORIAL HepG2 Assay for human RAR-related Orphan Receptor Element (RORE) (AID 2282959); settings: HepG2 Attagene cis-factorial RORE reporter, mRNA; actives raise or lower the signal
Summary of the method: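 HepG2 cells carrying transiently transfected cis-regulated reporter units; RORE-driven reporter mRNA quantified 24 h post-dosing by RT-PCR, 6-FAM primer extension, HpaI digestion and capillary electrophoresis. Bidirectional fit versus DMSO.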

Measured: AC50

Hypoxia-inducible factor 1-alpha (Homo sapiens), sequence (Q16665 whole entry, looked up): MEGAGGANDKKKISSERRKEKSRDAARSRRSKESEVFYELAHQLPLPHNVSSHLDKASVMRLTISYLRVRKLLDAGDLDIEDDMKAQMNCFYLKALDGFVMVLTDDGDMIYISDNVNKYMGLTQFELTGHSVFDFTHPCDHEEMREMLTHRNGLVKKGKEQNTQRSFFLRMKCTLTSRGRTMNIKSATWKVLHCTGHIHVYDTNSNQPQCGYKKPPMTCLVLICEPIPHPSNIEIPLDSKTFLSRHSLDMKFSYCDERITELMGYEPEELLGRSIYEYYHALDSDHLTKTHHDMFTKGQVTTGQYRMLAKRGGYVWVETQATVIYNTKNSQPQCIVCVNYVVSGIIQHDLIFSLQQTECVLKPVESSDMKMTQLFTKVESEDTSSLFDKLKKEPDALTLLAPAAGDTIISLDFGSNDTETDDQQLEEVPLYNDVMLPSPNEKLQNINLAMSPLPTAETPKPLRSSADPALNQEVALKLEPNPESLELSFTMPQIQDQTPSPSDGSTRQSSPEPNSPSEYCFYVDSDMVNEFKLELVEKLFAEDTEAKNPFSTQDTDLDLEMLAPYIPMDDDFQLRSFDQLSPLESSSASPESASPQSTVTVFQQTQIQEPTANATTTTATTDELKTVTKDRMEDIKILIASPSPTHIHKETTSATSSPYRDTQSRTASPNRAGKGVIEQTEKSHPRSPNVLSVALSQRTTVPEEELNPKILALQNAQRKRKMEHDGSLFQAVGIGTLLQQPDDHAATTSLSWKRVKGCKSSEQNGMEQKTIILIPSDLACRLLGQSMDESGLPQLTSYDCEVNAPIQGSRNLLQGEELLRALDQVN
Hepatocyte nuclear factor 6 (Homo sapiens), sequence (Q9UBC0 whole entry, looked up, the tested form may be a part): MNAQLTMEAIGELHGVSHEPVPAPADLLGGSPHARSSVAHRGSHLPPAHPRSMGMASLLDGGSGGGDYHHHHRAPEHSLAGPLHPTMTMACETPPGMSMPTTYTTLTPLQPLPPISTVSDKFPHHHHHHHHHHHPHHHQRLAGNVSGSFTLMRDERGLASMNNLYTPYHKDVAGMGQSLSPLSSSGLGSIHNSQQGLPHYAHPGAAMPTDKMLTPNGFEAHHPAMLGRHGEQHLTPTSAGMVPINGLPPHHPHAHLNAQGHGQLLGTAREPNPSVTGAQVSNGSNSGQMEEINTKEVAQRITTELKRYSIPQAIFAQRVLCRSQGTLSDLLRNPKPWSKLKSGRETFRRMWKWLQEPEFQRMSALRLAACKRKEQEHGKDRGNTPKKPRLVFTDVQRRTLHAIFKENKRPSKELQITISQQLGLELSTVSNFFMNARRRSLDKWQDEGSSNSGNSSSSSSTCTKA
Paired box protein Pax-6 (Homo sapiens), sequence (P26367 whole entry, looked up): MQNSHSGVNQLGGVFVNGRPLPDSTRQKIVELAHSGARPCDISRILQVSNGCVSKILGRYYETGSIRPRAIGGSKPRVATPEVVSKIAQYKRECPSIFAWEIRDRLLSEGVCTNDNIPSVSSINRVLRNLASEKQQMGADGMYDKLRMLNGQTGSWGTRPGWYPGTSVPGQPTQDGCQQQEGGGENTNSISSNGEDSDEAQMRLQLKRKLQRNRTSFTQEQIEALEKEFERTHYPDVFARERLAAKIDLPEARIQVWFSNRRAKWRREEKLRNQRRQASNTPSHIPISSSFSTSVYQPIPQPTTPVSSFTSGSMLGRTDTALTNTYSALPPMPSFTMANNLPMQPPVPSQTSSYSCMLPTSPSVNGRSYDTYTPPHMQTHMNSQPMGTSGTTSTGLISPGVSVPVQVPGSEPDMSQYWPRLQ
Heat shock factor protein 1 (Homo sapiens), sequence (Q00613 whole entry, looked up): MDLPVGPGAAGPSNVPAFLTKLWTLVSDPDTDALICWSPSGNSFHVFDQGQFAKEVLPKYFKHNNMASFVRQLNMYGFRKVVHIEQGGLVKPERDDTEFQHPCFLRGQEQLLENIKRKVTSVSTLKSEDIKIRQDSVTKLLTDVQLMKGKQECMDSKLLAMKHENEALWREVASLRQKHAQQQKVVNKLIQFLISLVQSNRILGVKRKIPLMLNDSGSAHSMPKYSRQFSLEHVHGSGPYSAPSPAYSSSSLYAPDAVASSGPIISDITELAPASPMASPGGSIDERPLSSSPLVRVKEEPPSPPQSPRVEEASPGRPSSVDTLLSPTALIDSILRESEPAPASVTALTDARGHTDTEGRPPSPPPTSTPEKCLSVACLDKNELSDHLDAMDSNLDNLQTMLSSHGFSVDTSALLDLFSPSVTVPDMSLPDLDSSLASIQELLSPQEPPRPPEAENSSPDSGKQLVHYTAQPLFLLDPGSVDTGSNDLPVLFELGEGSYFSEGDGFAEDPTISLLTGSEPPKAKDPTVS

COC(=O)Nc1cccc(OC(=O)Nc2cccc(C)c2)c1
not listed: [9] | [10]
inactive: all other assays above

Cc1cc(Cl)ccc1O
not listed: [2] | [8]
inactive: all other assays above

OC(Cc1ccccc1Cl)(Cn1[nH]cnc1=S)C1(Cl)CC1 (configuration not stated)
inactive: [1] | [5] | [7] | [10]
active: [9] 140 µM | [3] 77.6 µM | [4] 21.7 µM | [6] 4.27 µM

O=C=Nc1ccc(Cl)cc1
not listed: [9]
inactive: all other assays above

CN(CCCC(O)c1cccnc1)N=O (configuration not stated)
not listed: [4] | [9]
inactive: all other assays above

Cc1cc(-c2cc(C)c(N)c(C)c2)cc(C)c1N
active: [6] 26.5 µM
not listed: [9] | [10]
inactive: all other assays above

C#CCO
not listed: [2]
inactive: all other assays above

C=CCN=C=S
not listed: [9] | [10]
inactive: all other assays above

C#CCOC(=O)/C=C(C)/C=C/CC(C)CCCC(C)C (configuration not stated)
not listed: [9]
inactive: all other assays above

Cc1c([N+](=O)[O-])c(C)c([N+](=O)[O-])c(C(C)(C)C)c1[N+](=O)[O-]
active: [3] 64.1 µM | [6] 1.54 µM
not listed: [9]
inactive: all other assays above

O=C/C(Cl)=C(/Cl)C(=O)O
inactive: [1] | [4] | [7]
active: [2] 136 µM | [3] 136 µM | [5] 132 µM | [6] 167 µM | [8] 83.9 µM

Brc1ccc(Oc2c(Br)cc(Br)cc2Br)c(Br)c1
not listed: [2] | [8]
inactive: all other assays above

CCCCCCCCCCCCc1cccc(S(=O)(=O)O)c1
active: [6] 17.9 µM
not listed: [7] | [9] | [10]
inactive: all other assays above

Cc1ccccc1OP(=O)(Oc1ccccc1C)Oc1ccccc1C
active: [3] 10.8 µM | [6] 0.0902 µM
not listed: [9]
inactive: all other assays above

O=[N+]([O-])c1ccc(Nc2ccccc2)cc1
active: [3] 80.4 µM | [4] 23.8 µM | [6] 26.9 µM
not listed: [7] | [9]
inactive: all other assays above

CCOP(=S)(OCC)SCSc1cc(Cl)ccc1Cl
not listed: [9] | [10]
inactive: all other assays above

CCCCCCCCCCCCCl
not listed: [4] | [9]
inactive: all other assays above

C=CC(=O)OCC(COC(=O)C=C)(COC(=O)C=C)COC(=O)C=C
active: [9] 56.5 µM | [3] 8.5 µM | [5] 8.18 µM | [10] 8.19 µM
inactive: [1] | [4] | [6] | [7]

c1ccc2c(c1)Oc1ccccc1O2
active: [6] 75.9 µM
not listed: [7] | [9]
inactive: all other assays above

CCCCCCCCCCBr
active: [6] 27.7 µM
not listed: [4] | [9]
inactive: all other assays above

Cc1cccc(C)c1NC(=O)CN1CCCC1=O
active: [6] 100 µM
not listed: [4] | [9]
inactive: all other assays above

CC(C)CP(=S)(S)CC(C)C
active: [6] 38.6 µM
not listed: [7] | [9] | [10]
inactive: all other assays above

c1csc(-c2ccc(-c3cccs3)s2)c1
active: [1] 3.28 µM | [3] 3.99 µM | [4] 2.58 µM | [6] 5.21 µM | [7] 2.09 µM
inactive: [2] | [5] | [8]

CC(C)(c1ccccc1)c1cc(-n2nc3ccccc3n2)c(O)c(C(C)(C)c2ccccc2)c1
active: [6] 15.3 µM
not listed: [9]
inactive: all other assays above

NNCCO
inactive: [1] | [9] | [3] | [5] | [6]
active: [10] 25.4 µM

CCC[N+](CCC)(CCC)CCC
not listed: [2] | [9] | [10]
inactive: all other assays above

N#Cc1ccncc1
not listed: [2] | [4]
inactive: all other assays above

CC1(C)COP(Oc2ccccc2)OC1
not listed: [2] | [7]
inactive: all other assays above

CCCCOC(=O)COC(=O)c1ccccc1C(=O)OCCCC
active: [6] 40.9 µM | [7] 42.6 µM | [10] 53.2 µM
not listed: [2]
inactive: all other assays above

CCCCCCCCBr
not listed: [2] | [7]
inactive: all other assays above

C[C@]12CC[C@@H](O)C[C@@H]1CC[C@@H]1[C@@H]2CC[C@]2(C)C(=O)CC[C@@H]12
inactive: [2] | [9] | [3] | [5] | [8]
active: [6] 6.91 µM

COP(=S)(OC)Oc1cc(Cl)c(I)cc1Cl
inactive: [4] | [7]
active: [1] 33.4 µM | [3] 37.5 µM | [5] 33.4 µM | [6] 8.06 µM | [10] 15 µM

OCCN(CCO)CCO
inactive: [1] | [3] | [4] | [5] | [6]

C=CCOC(N)=O
not listed: [2] | [10]
inactive: all other assays above

O=C(O)COc1ccc(Cl)cc1
not listed: [2] | [9] | [10]
inactive: all other assays above

O=c1[nH]c2ccccc2n1C1CCN(CCCC(c2ccc(F)cc2)c2ccc(F)cc2)CC1
not listed: [1] | [4] | [7]
inactive: all other assays above

C=CC(Cl)CCl (configuration not stated)
active: [6] 3.12 µM
not listed: [2] | [7] | [10]
inactive: all other assays above

CCOP(=S)(OCC)OP(=S)(OCC)OCC
active: [1] 49.2 µM | [6] 1.11 µM
not listed: [2]
inactive: all other assays above

BrCc1ccc(Br)cc1
not listed: [2] | [10]
inactive: all other assays above

Oc1c(Cl)cc(Cl)cc1Cl
active: [1] 41.6 µM
not listed: [2] | [7] | [10]
inactive: all other assays above

C[C@H]1C(=O)O[C@@H]2CCN3CC=C(COC(=O)[C@](C)(O)[C@]1(C)O)[C@H]23
not listed: [1] | [4]
inactive: all other assays above

O=C1C[C@@H]2OCC=C3CN4CC[C@]56c7ccccc7N1[C@H]5[C@H]2[C@H]3C[C@H]46
active: [6] 44.6 µM and 10.9 µM
not listed: [1] | [7] | [9]
inactive: all other assays above

CS(=O)(=O)c1ccc(C(=O)C2C(=O)CCCC2=O)c(Cl)c1COCC(F)(F)F
active: [6] 26.4 µM
not listed: [2] | [9]
inactive: all other assays above

CN(C)[C@@H]1C(=O)C(C(N)=O)=C(O)[C@@]2(O)C(=O)C3=C(O)c4c(O)ccc(Cl)c4[C@@](C)(O)[C@H]3C[C@@H]12
not listed: [2] | [7]
inactive: all other assays above

Nc1nc(=S)[nH][nH]1
not listed: [2] | [4] | [8]
inactive: all other assays above

C#C[C@]1(O)CC[C@H]2[C@@H]3CCC4=CC(=O)CC[C@]4(C)[C@H]3CC[C@@]21C
not listed: [1] | [10]
inactive: all other assays above

COc1nn(C(=O)NS(=O)(=O)c2ccccc2OC(F)(F)F)c(=O)n1C
not listed: [2] | [10]
inactive: all other assays above

C[C@@H]1O[C@@H](O[C@H]2C[C@@H](O)[C@]3(CO)[C@H]4[C@H](O)C[C@]5(C)[C@@H](C6=CC(=O)OC6)CC[C@]5(O)[C@@H]4CC[C@]3(O)C2)[C@H](O)[C@H](O)[C@H]1O
active: [2] 0.0716 µM | [9] 0.0716 µM | [6] 0.137 µM
not listed: [1]
inactive: all other assays above

CCCCOC(C)=O
inactive: [1] | [3] | [5] | [6] | [7] | [8]

CC(C)C(C)(N)C#N (configuration not stated)
active: [6] 26 µM
not listed: [2] | [7]
inactive: all other assays above

CCC(C)(C#N)N=NC(C)(C#N)CC (configuration not stated)
active: [6] 22 µM
not listed: [2] | [9]
inactive: all other assays above

O=c1nc(O)n(Cl)c(=O)n1Cl
inactive: [1] | [9] | [3] | [5] | [6] | [8]

CNC(=O)CSP(=O)(OC)OC
inactive: [1] | [3] | [4] | [5] | [6] | [7]

O=[N+]([O-])c1cccc2ccccc12
active: [6] 27.6 µM
not listed: [2] | [9]
inactive: all other assays above

O=C(O)CC(O)(CC(=O)O)C(=O)O
not listed: [1]
inactive: all other assays above
